Experimental data: PubChem BioAssay AID1159577 (Broad Institute, 2015)
Out of some 1,300 compounds screened, about 240 (18%) were called active. Roughly 8% stayed inconclusive and do not appear here. The rule behind the calls is not given here. Only a sample is shown. Entries with a potency or affinity are not part of this list.

Experiment: HepG2 cell cytotoxicity, dose response, cytotoxicity control, cherry-picked samples (AID 1159577)
Details: HepG2 cytotoxicity counterscreen, plate reader; series mostly up to 19.5 µM

Structure (SMILES) | outcome
CO[C@@H]1CN(C)C(=O)c2cc(NC(=O)C3CC3)ccc2OC[C@H](C)N(CC2CCCC2)C[C@H]1C | inactive
CC(C)CNC[C@@H]1[C@@H](c2ccccc2)[C@@H](CO)N1Cc1ccc(F)cc1 | inactive
CCc1sc(N2[C@@H](C#N)[C@@H](c3ccccc3-c3ccccc3)[C@@H]2CO)nc1C | inactive
CN1c2ccc(C#Cc3cccnc3)cc2[C@@H]2[C@@H](CCN2C(=O)C2CCC2)[C@@H]1CO | inactive
CNC[C@@H]1Oc2cc(C#Cc3cccnc3)ccc2S(=O)(=O)N([C@H](C)CO)C[C@H]1C | inactive
COc1cc(CN2CC3(CCN(C(=O)c4cccnc4)CC3)c3c([nH]c4cc(OC)ccc34)[C@@H]2CO)cc(OC)c1 | inactive
C[C@@H]1CN([C@H](C)CO)C(=O)c2c(c3ccccc3n2C)-c2ccccc2CO[C@@H]1CN(C)Cc1cccc(F)c1 | inactive
COc1ccccc1S(=O)(=O)N(C)C[C@H]1OCc2ccccc2-c2c(n(C)c3ccccc23)C(=O)N([C@@H](C)CO)C[C@@H]1C | inactive
C[C@H](CO)N1C[C@H](C)[C@@H](CN(C)S(=O)(=O)c2cccc(F)c2)OCc2ccccc2-c2c(n(C)c3ccccc23)C1=O | inactive
COc1ccccc1S(=O)(=O)N(C)C[C@@H]1OCc2ccccc2-c2c(n(C)c3ccccc23)C(=O)N([C@@H](C)CO)C[C@@H]1C | inactive
C[C@H](CO)N1C[C@H](C)[C@@H](CN(C)Cc2ccc(Oc3ccccc3)cc2)OCc2ccccc2-c2c(n(C)c3ccccc23)C1=O | inactive
C[C@H]1CN([C@@H](C)CO)C(=O)c2c(c3ccccc3n2C)-c2ccccc2CO[C@@H]1CN(C)Cc1cccc(O)c1 | inactive
C[C@H](CO)N1C[C@H](C)[C@@H](CN(C)Cc2cccc(C(=O)Nc3ccccc3N)c2)OCc2ccccc2-c2c(n(C)c3ccccc23)C1=O | inactive
COc1cccc(CN(C)C[C@H]2OCc3ccccc3-c3c(n(C)c4ccccc34)C(=O)N([C@H](C)CO)C[C@@H]2C)c1 | inactive
C[C@H]1CN([C@@H](C)CO)C(=O)c2c(c3ccccc3n2C)-c2ccccc2CO[C@H]1CN(C)C(=O)Nc1ccc(-c2ccccc2)cc1 | inactive
C[C@H](CO)N1C[C@H](C)[C@H](CN(C)S(=O)(=O)c2ccc(Cl)cc2)OCc2ccccc2-c2c(n(C)c3ccccc23)C1=O | inactive
Cc1ccc(S(=O)(=O)N(C)C[C@H]2OCc3ccccc3-c3c(n(C)c4ccccc34)C(=O)N([C@H](C)CO)C[C@@H]2C)cc1 | inactive
O=C(C[C@H]1C[C@H]2c3cc(NC(=O)Cc4ccncc4)ccc3O[C@H]2[C@H](CO)O1)NCc1ccccc1 | inactive
COc1cccc(NC(=O)N(C)C[C@@H]2Oc3cc(C#Cc4ccccc4)ccc3S(=O)(=O)N([C@H](C)CO)C[C@@H]2C)c1 | inactive
COc1ccc(S(=O)(=O)N(C)C[C@H]2Oc3ncc(-c4ccncc4)cc3C(=O)N([C@H](C)CO)C[C@@H]2C)cc1 | inactive
COc1ccc(C#Cc2ccc3c(c2)O[C@@H](CN(C)C(=O)Nc2cccc(OC)c2)[C@H](C)CN([C@H](C)CO)S3(=O)=O)cc1 | inactive
C[C@@H]1CN([C@@H](C)CO)C(=O)c2cccc(NC(=O)c3cnccn3)c2O[C@@H]1CN(C)Cc1ccc(-c2ccccc2)cc1 | inactive

Structure (SMILES) | outcome
COc1ccc(NC(=O)N2CCC3(CC2)CN(C(=O)C2CCC2)[C@@H](CO)c2c3c3ccc(OC)cc3n2C)cc1 | inactive
C[C@H](CO)N1C[C@H](C)[C@@H](CN(C)C(=O)[C@H](C)c2ccccc2)OCc2ccccc2-c2c(n(C)c3ccccc23)C1=O | inactive
C[C@@H]1CN([C@@H](C)CO)C(=O)c2c(c3ccccc3n2C)-c2ccccc2CO[C@@H]1CN(C)C(=O)[C@H](C)c1ccccc1 | inactive
CO[C@@H]1CN(C)C(=O)c2ccc(NC(=O)NC(C)C)cc2OC[C@@H](C)N(Cc2ccccc2)C[C@H]1C | inactive
COc1cccc(NC(=O)N2[C@H](CO)[C@H](c3ccccc3)[C@H]2CNCC(C)C)c1 | inactive
COc1ccc(-c2ccccc2[C@H]2[C@@H](C#N)N(C(=O)NC3CCCC3)[C@H]2CO)cc1 | inactive
C[C@H](CO)N1C[C@H](C)[C@H](CN(C)CC2CC2)Oc2ccc(NS(=O)(=O)c3ccc(Cl)cc3)cc2CC1=O | inactive
C[C@@H]1CN([C@@H](C)CO)C(=O)c2cc(NC(=O)Nc3ccc(C(F)(F)F)cc3)ccc2O[C@H]1CN(C)C(=O)Nc1cccc2ccccc12 | inactive
C[C@@H]1CN([C@@H](C)CO)C(=O)c2cc(NC(=O)C3CC3)ccc2O[C@H]1CN(C)CC1CCCCC1 | inactive
COc1ccc(NC(=O)Nc2ccc3c(c2)CC(=O)N([C@H](C)CO)C[C@H](C)[C@@H](CN(C)CC2CCCCC2)O3)cc1 | inactive
C[C@H](CO)N1C[C@H](C)[C@H](CN(C)CC2CC2)Oc2ccc(NC(=O)Nc3cccc4ccccc34)cc2CC1=O | inactive
C[C@@H]1CN([C@@H](C)CO)C(=O)Cc2cc(NC(=O)Nc3ccc4c(c3)OCO4)ccc2O[C@@H]1CN(C)CC1CC1 | inactive
COc1ccc(C#Cc2ccc3c(c2)O[C@@H](CN(C)S(=O)(=O)c2ccccc2F)[C@@H](C)CN([C@H](C)CO)S3(=O)=O)cc1 | inactive
OC[C@@H]1[C@@H](c2ccccc2)C2(CN(CC3CC3)C2)N1Cc1ccc(F)cc1 | inactive
COCC(=O)Nc1ccc2c(c1)C(=O)N(C)C[C@H](OC)[C@H](C)CN(Cc1cc(F)ccc1F)[C@H](C)CO2 | inactive
COc1ccc(CN(C)C[C@@H]2Oc3c(NC(=O)c4ccc(-c5nccs5)cc4)cccc3C(=O)N([C@@H](C)CO)C[C@H]2C)cc1 | inactive
COc1ccc(S(=O)(=O)N(C)C[C@H]2Oc3c(NC(=O)Nc4cccc5ccccc45)cccc3C(=O)N([C@@H](C)CO)C[C@H]2C)cc1 | inactive
COc1ccc(S(=O)(=O)N(C)C[C@@H]2Oc3c(NC(=O)Nc4cccc5ccccc45)cccc3C(=O)N([C@H](C)CO)C[C@@H]2C)cc1 | inactive
C[C@H](CO)N1C[C@H](C)[C@@H](CN(C)Cc2ccc(-c3ccccc3)cc2)Oc2c(NC(=O)c3ccc(-c4nccs4)cc3)cccc2C1=O | inactive
COc1ccc(S(=O)(=O)Nc2cccc3c2O[C@H](CN(C)Cc2ccc(-c4ccccc4)cc2)[C@@H](C)CN([C@H](C)CO)C3=O)cc1 | inactive
COc1ccc(NC(=O)N(C)C[C@H]2Oc3c(NC(=O)Nc4ccccc4)cccc3C(=O)N([C@@H](C)CO)C[C@H]2C)cc1 | inactive
COc1ccc2c3c([nH]c2c1)[C@H](CO)N(Cc1ccc(F)cc1)CC31CCN(C(C)=O)CC1 | inactive

Structure (SMILES) | outcome
CNC[C@H]1Oc2ncc(-c3ccc(OC)cc3)cc2C(=O)N([C@H](C)CO)C[C@H]1C | inactive
C[C@@H]1CN([C@@H](C)CO)C(=O)c2cc(NC(=O)Nc3ccc4c(c3)OCO4)ccc2O[C@H]1CN(C)C(=O)Nc1cccc2ccccc12 | inactive
C[C@H]1CN([C@@H](C)CO)S(=O)(=O)c2ccc(C#Cc3ccncc3)cc2O[C@H]1CN(C)S(=O)(=O)c1ccc(F)cc1 | inactive
COc1ccccc1S(=O)(=O)N(C)C[C@@H]1Oc2cc(C#CCC(C)C)ccc2S(=O)(=O)N([C@@H](C)CO)C[C@H]1C | inactive
COc1cccc(NC(=O)N(C)C[C@@H]2Oc3cc(C#Cc4ccc(F)cc4)ccc3S(=O)(=O)N([C@H](C)CO)C[C@@H]2C)c1 | inactive
C[C@@H]1CN([C@@H](C)CO)S(=O)(=O)c2ccc(/C=C/c3ccccc3)cc2O[C@H]1CN(C)Cc1cccnc1 | inactive
COc1cccc(NC(=O)N(C)C[C@@H]2Oc3cc(C#Cc4ccc(F)cc4)ccc3S(=O)(=O)N([C@@H](C)CO)C[C@@H]2C)c1 | inactive
CC(C)CC#Cc1ccc2c(c1)O[C@H](CN(C)S(=O)(=O)c1ccc(F)cc1)[C@@H](C)CN([C@@H](C)CO)S2(=O)=O | inactive
C[C@@H]1CN([C@@H](C)CO)S(=O)(=O)c2ccc(/C=C/c3ccccc3)cc2O[C@H]1CN(C)C(=O)C1CC1 | inactive
COc1ccccc1S(=O)(=O)N(C)C[C@@H]1Oc2cc(C#CCC(C)C)ccc2S(=O)(=O)N([C@@H](C)CO)C[C@@H]1C | inactive
COc1ccc(NC(=O)N(C)C[C@H]2Oc3cc(C#CCC(C)C)ccc3S(=O)(=O)N([C@H](C)CO)C[C@H]2C)cc1 | inactive
CCCC(=O)N1CCC2(CC1)CN[C@@H](CO)c1[nH]c3cc(OC)ccc3c12 | inactive
N#C[C@@H]1[C@H](c2ccccc2C2=CCCCC2)[C@@H](CO)N1S(=O)(=O)c1ccccc1 | inactive
COc1ccc(C#Cc2ccc3c(c2)[C@@H]2[C@@H](CCN2C(=O)C2CC2)[C@H](CO)N3)cc1 | inactive
COCC(=O)N1CC2(C1)CN(Cc1cccc(Cl)c1)[C@@H](CO)c1[nH]c3cc(OC)ccc3c12 | inactive
CCC(=O)Nc1ccc2c(c1)OC[C@H](C)N(Cc1ccccn1)C[C@H](C)[C@H](OC)CN(C)C2=O | inactive
CN(C)CC#Cc1cccc(-c2nc(C(=O)N[C@@H]3CCN(Cc4ccccc4)C3)cc3c2[C@H](CCO)N(S(=O)C(C)(C)C)C3)c1 (stereo not given in full) | inactive
COc1ccc(C#Cc2ccc3c(c2)O[C@@H](CN(C)S(=O)(=O)c2ccccc2F)[C@@H](C)CN([C@@H](C)CO)S3(=O)=O)cc1 | inactive
COc1ccc2c3c([nH]c2c1)[C@H](CO)N(Cc1cc(F)ccc1F)CC31CCN(C(C)=O)CC1 | inactive
CN1C[C@H]2[C@@H](c3ccccc31)[C@H](CO)N2Cc1ccccc1F | inactive
COc1cccc(NC(=O)N2[C@@H](CO)[C@@H](c3ccccc3)[C@@H]2CNCC(C)C)c1 | inactive
